# Inconclusive results are not listed. Where a call stands in place of a potency, no number is given. Calls of active or inactive are those of the source. The call rests on the fitted dose curve; in most records, active means well fitted curve in the direction sought with a large enough effect; inconclusive means small, poorly fitted or top-dose-only effect, or another doubt; inactive means no such curve, though single readings can be large or run the other way.
# Experiment: qHTS for Inhibitors of the vitamin D receptor (VDR): Hit Validation using a Texas Red Assay (AID 602201)
# Conditions: VDR coregulator binding, Texas Red fluorescence polarization; series mostly up to 57.1 µM
# Excerpt: The vitamin D receptor (VDR) is a ligand-activated transcription factor and is partially responsible for the regulation of the endocrine system. This includes the transcriptional regulation of genes involved in the production of the parathyroid hormone (PTH) and the regulation of the blood calcium level. High levels of PHT can cause hypercalcemia in the case of primary and tertiary hyperparathyroidism. The VDR-mediated gene regulation, activated by its ligand 1,25-dihydroxyvitamin D3 (1,25-(OH)2D3), is governed by the recruitment of coactivators. Our hypothesis is that small molecules, with the ability to inhibit the interaction between VDR and certain coactivators, are able to selectively modulate VDR-mediated transcription. Our long term objective is the application these VDR-coactivator inhibitors to study the role of VDR-coactivator binding for specific VDR regulated genes. Ultimately, these molecules can be developed into new treatments for hypercalcemic hyperparathyroidism. No small molecule or non-peptide inhibitors are known for the VDR-coactivator interaction.
# In a collaboration between the University of Wisconsin, Milwaukee and the NIH Chemical Genomics Center (NCGC) a HTS-compatible enzymatic assay was developed. The assay uses fluorescence polarization as its read-out to measure the inhibition between VDR and coregulator peptide SRC2-3 exerted by small molecules. This assay was used to screen the NIH Molecular Libraries Small Molecule Repository (MLSMR). The HTS assay detects polarization at 665 nm emitted by the Alexa Fluor 647 dye. This validation assay detects polarization of the emission from Texas-Red at 615 nm.
# NIH Chemical Genomics Center [NCGC]
# NIH Molecular Libraries Probe Centers Network [MLPCN]
# Assay Submitter (PI): Alexander Arnold, University of Wilwaukee
# Four microliter of either 1.5 uM VDR-LBD, […], and 7 nM Texas Red (all final concentrations) in columns 1, 2, and 5 to 48 or 7 nM Texas Red in columns 3 and 4 are dispensed into black medium-binding solid bottom Greiner plates. Both solutions are kept at 4 deg C and protected from light and dispensed using a Kalypsys dispenser. Then 23nl of compounds and controls are added with Kalypsys pintool. The control is 26.5 mM CBT358 (final concentration of 151 uM) and the compounds' final range in concentration is 457 nM - 114 uM. Plate is centrifuged at 1000 RPM for 15 seconds to remove any residual bubbles. The plate is then incubate at ambient room temperature for 2 hours. It is then read on the Envision for a fluorescent polarization read-out (Ex 595 nm/Em 615 nm)
# Potency means the concentration at half of the fitted maximal effect.
row,Structure (SMILES),Potency
1,COc1cc(/C=C/[N+](=O)[O-])ccc1O,inactive
2,O=C(O)CCn1cc(C=C2C(=O)NC(=S)NC2=O)c(-c2cccc(Br)c2)n1,inactive
3,COC(=O)COc1ccc(/C=C2\C(=O)NC(=S)N(c3ccc(C)cc3)C2=O)cc1OC,inactive
4,CC(C)n1c(O)c(C2c3cc(Cl)ccc3Oc3[nH]c(=O)n(C(C)C)c(=O)c32)c(=O)[nH]c1=O (stereo not drawn),inactive
5,O=C1NC(=O)C(=Cc2ccc(-c3ccc(S(=O)(=O)N4CCOCC4)cc3)o2)C(=O)N1,inactive
6,CN1C(=O)NC(=O)/C(=C\C=C\c2ccccc2[N+](=O)[O-])C1=O,inactive
7,CN1C2CCC1/C(=C/c1ccccn1)C(=O)/C2=C\c1ccccn1,inactive
8,O=C(O)CCC(=O)NCCC1=c2ccccc2=N/C1=C\c1c(O)n(Cc2ccc(F)cc2)c(=S)[nH]c1=O,inactive
9,O=C1NC(=O)N(c2ccccc2)C(=O)/C1=C/c1ccc([N+](=O)[O-])s1,inactive
10,O=C1NC(=O)C(=Cc2ccc(-c3cc(Cl)ccc3[N+](=O)[O-])o2)C(=O)N1,inactive
11,Cc1ccccc1N1C(=O)NC(=O)/C(=C\c2cnn(-c3ccccc3)c2)C1=O,inactive
12,O=c1oc2ccccc2c(O)c1[C@H]1c2ccc(O)cc2Oc2c1c(=O)oc1ccccc21,inactive
13,O=C(O)CCn1cc(C=C2C(=O)NC(=S)NC2=O)c(-c2cccc(Cl)c2)n1,inactive
14,CN1CCC(O)(c2cccs2)C(C(=O)c2cccs2)C1 (stereo not drawn),28.2 µM (active)
15,COc1cccc(C2CC3C(=O)C=CC2N3Cc2ccccc2)c1 (stereo not drawn),28.2 µM (active)
16,Cc1nn(Cc2ccccc2)c(C)c1C=C1C(=O)NC(=S)NC1=O,inactive
17,Cc1ccc(N2C(=O)NC(=O)/C(=C\c3cnc(-c4ccccc4)nc3)C2=O)cc1,inactive
18,CCOC(=O)c1c(NS(=O)(=O)c2ccccc2)n(CCCOC)c2nc3ccccc3nc12,3.55 µM (active)
